# In PubChem BioAssay (Tox21):
# Values joined by “and” are separate entries in the source; they are usually repeats but may differ in a detail not shown here. Identical values can stand only once. Records with an inconclusive call do not appear. Entries that show only a call come without a potency. Some structures have more than one record in an assay (separate samples or runs), and their calls can disagree. Active and inactive are the calls of the source. Calls come from the whole dose curve.
# Key:
# [1] = molecular target: Acetylcholinesterase (Homo sapiens) (UniProt P22303); test: Acetylcholinesterase (AChE) small molecule antagonists: colormetric cell-based qHTS assay (AID 1347395); note: nearly all actives have a fitted effect of over 30% in size; note: potency is the fitted concentration of half-maximal effect
# How it was run: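 SH-SY5Y cells, plated overnight at 37 C, were exposed to compounds for 30 min at 37 C and 5% CO2. Acetylthiocholine plus DTNB was then added, and thiocholine from endogenous AChE was quantified colorimetrically after 90 min at 37 C.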
# [2] = molecular target: Acetylcholinesterase (Homo sapiens) (UniProt P22303); test: Acetylcholinesterase (AChE) small molecule antagonists: enzyme-based qHTS assay (AID 1347397); details: Potency: AChE enzyme activity inhibition; outcome: AChE enzyme activity inhibition; note: nearly all actives have a fitted effect of over 55% in size; note: potency is the fitted concentration of half-maximal effect
# How it was run: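 Absorbance-based detection of thiocholine with DTNB served as the read-out. Recombinant human AChE was exposed to compound for 30 min at RT before a 10 min RT incubation with acetylthiocholine.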
# [3] = molecular target: Acetylcholinesterase (Homo sapiens) (UniProt P22303); test: Acetylcholinesterase (AChE) small molecule antagonists: fluorescence cell-based qHTS assay (AID 1347398); details: Potency: AChE activity; outcome: AChE activity; note: nearly all actives have a fitted effect of over 50% in size; note: potency is the fitted concentration of half-maximal effect
# How it was run: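 Fluorimetric cell-based assay: intact SH-SY5Y cells, 30 min compound preincubation at 37 C, acetylthiocholine substrate with thiol probe Thiolite Green, 40 min RT development, fluorescence 490/520 nm.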
# [4] = molecular target: Acetylcholinesterase (Homo sapiens) (UniProt P22303); test: Acetylcholinesterase (AChE) small molecule antagonists: enzyme-based qHTS assay with human liver microsomes (AID 1347399); details: Potency: qHTS inhibition; outcome: qHTS inhibition; note: nearly all actives have a fitted effect of over 60% in size
# How it was run: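 Recombinant human AChE (50 mU/mL in the enzyme mix) and human liver microsomes (0.25 mg/mL final) were preincubated with compound and NADPH (0.25 mg/mL final) for 30 min at 37 C. Acetylthiocholine/DTNB was then added; thiocholine was read colorimetrically after 10 min at room temperature.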
# Chain of Acetylcholinesterase (Homo sapiens) (P22303 whole entry, looked up): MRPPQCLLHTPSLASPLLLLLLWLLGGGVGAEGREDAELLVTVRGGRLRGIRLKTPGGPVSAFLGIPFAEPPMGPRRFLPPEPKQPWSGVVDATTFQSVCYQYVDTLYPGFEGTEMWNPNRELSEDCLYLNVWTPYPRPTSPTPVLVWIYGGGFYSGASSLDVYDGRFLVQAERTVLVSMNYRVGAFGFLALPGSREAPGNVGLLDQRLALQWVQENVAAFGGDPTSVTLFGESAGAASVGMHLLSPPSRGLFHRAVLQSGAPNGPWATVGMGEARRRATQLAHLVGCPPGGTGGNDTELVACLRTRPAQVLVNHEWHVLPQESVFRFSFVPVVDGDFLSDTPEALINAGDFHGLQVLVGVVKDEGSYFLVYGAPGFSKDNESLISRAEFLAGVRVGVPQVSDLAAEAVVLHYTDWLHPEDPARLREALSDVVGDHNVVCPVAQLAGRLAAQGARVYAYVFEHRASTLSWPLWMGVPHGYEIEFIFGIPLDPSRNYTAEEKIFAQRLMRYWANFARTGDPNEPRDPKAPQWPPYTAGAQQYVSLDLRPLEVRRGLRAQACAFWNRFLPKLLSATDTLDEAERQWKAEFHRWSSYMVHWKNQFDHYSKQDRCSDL
Compound,Potency [1],Potency [2],Potency [3],Potency [4],"activity, negative = inhibition [1]","activity change, negative = inhibition [2]","activity change, negative = inhibition [3]","activity change, negative = inhibition [4]"
COc1ccc(Nc2ccc(OC)cc2)cc1,inactive,inactive,inactive,inactive,–,–,–,–
COCc1c(C(C)C)nc(C(C)C)c(/C=C/[C@@H](O)C[C@@H](O)CC(=O)O)c1-c1ccc(F)cc1,inactive,inactive,inactive,inactive,–,–,–,–
Cc1cc2c(C(C)C)c(O)c(O)c(C=O)c2c(O)c1-c1c(C)cc2c(C(C)C)c(O)c(O)c(C=O)c2c1O,inactive,inactive,inactive,inactive,–,–,–,–
CCC(C)(C)C1CCC(O)CC1 (stereo not given),inactive,inactive,inactive,inactive,–,–,–,–
O=C1CCCC1,inactive,inactive,inactive,inactive,–,–,–,–
Cc1nc2c([nH]1)c(=O)n(C)c(=O)n2Cc1ccco1,inactive,inactive,inactive,inactive,–,–,–,–
CN1[C@@H]2CC[C@H]1CC(OC(=O)c1c[nH]c3ccccc13)C2 (stereo not given in full),inactive,inactive,inactive,inactive,–,–,–,–
COC(=O)CCCCC(=O)O,inactive,inactive,inactive,inactive,–,–,–,–
NC(=O)NC(N)=O,inactive,inactive,inactive,inactive,–,–,–,–
C/C=C/C(=O)C1=C(C)CCCC1(C)C,inactive,inactive,inactive,inactive,–,–,–,–
CCOC(=O)C1=NN(c2ccccc2)C(=O)C1,inactive,inactive,inactive,inactive,–,–,–,–
CC(C)OC(=O)COc1ccc(Cl)cc1Cl,inactive,inactive,inactive,inactive,–,–,–,–
CCN(CCCc1ccccc1)CCCc1ccccc1,inactive,inactive,inactive,inactive,–,–,–,–
Oc1ccc(N=Nc2ccccc2)cc1,inactive,inactive,inactive,inactive,–,–,–,–
c1ccc(SCCSc2ccccc2)cc1,inactive,inactive,inactive,inactive,–,–,–,–
c1ccc2sc(SSc3nc4ccccc4s3)nc2c1,–,–,–,–,-2.2% [at 23.6 µM] (inactive),0.97% [at 23.6 µM] (inactive),3.45% [at 23.8 µM] (inactive),-1.01% [at 23.6 µM] (inactive)
O=C(O)[C@H](O)[C@@H](O)[C@H](O)[C@H](O)CO,inactive,inactive,inactive,inactive,–,–,–,–
CCCCCCCCCCCCCCNCCO,inactive,inactive,inactive,inactive,–,–,–,–
COCCCOc1cc(C[C@@H](C[C@H](N)[C@@H](O)C[C@H](C(=O)NCC(C)(C)C(N)=O)C(C)C)C(C)C)ccc1OC,inactive,inactive,inactive,inactive,–,–,–,–
CCC(C)C(C)=O (stereo not given),inactive,inactive,inactive,inactive,–,–,–,–
CCOC(=O)C1=NOC(c2ccccc2)(c2ccccc2)C1,inactive,inactive,inactive,inactive,–,–,–,–
Cc1cc(C)c(O)c(C)c1,inactive,inactive,inactive,inactive,–,–,–,–
O=C1c2ccccc2C(=O)C1c1ccc2cc(S(=O)(=O)O)cc(S(=O)(=O)O)c2n1,inactive,inactive,inactive,inactive,–,–,–,–
Cc1ccc(Cl)c(Nc2ccccc2C(=O)O)c1Cl,inactive,inactive,inactive,inactive,–,–,–,–
CCOC(=O)[C@H](C)O,inactive,inactive,inactive,inactive,–,–,–,–
CCCOCCOCCOCCO,inactive,inactive,inactive,inactive,–,–,–,–
C=CN1CCCC1=O,inactive,inactive,inactive,inactive,–,–,–,–
COCCc1ccc(OCC2CO2)cc1 (stereo not given),inactive,inactive,inactive,inactive,–,–,–,–
CCCCCCCCn1sc(Cl)c(Cl)c1=O,inactive,inactive,inactive,inactive,–,–,–,–
CCCCCCCCCCCCCC[N+](C)(C)Cc1ccccc1,64.3 µM (active) and inactive,64.3 µM (active),36.2 µM (active) and 30.9 µM (active) and 15.8 mM (active),inactive,–,–,–,–
